Most compounds without a hit are left out; they make up all but 0.81% or so of the library.
cardiac RTF act = cardiac RTF calcium sensitivity activators, primary screen, biochemical, IANBD-TnC fluorescence, EC20 calcium; Troponin I, cardiac muscle (Homo sapiens) + Troponin T, cardiac muscle (Homo sapiens) + …; IANBD-labeled TnC RTF fluorescence at EC20 calcium; 0% EC20 calcium, 100% full calcium; activation, % at 7.2 µM; actives 0.24% (n = 340,000); AID 493008, 2010;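 active = activation above the mean over all tested compounds plus 3 SD, cut at about 30% in these data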;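 also: rise in fluorescence read as greater calcium sensitivity of cardiac thin filaments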
Keap1-Nrf2 PPI = Keap1-Nrf2 protein-protein interaction inhibitors, primary screen, biochemical, fluorescence polarization, single point; Kelch-like ECH-associated protein 1 (Homo sapiens), Q14145; Keap1 Kelch-Nrf2 peptide fluorescence polarization, 1536-well; inhibition, % at 9.4 µM; actives 0.15% (n = 340,000); AID 504523, 2011; in the data active = inhibition above about 12%;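 also: human Keap1 Kelch domain with fluorescein labeled Nrf2 9mer peptide probe; higher means more block of Keap1 binding to Nrf2 peptide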
Target sequence (Q14145 whole entry, looked up, the tested form may be a part): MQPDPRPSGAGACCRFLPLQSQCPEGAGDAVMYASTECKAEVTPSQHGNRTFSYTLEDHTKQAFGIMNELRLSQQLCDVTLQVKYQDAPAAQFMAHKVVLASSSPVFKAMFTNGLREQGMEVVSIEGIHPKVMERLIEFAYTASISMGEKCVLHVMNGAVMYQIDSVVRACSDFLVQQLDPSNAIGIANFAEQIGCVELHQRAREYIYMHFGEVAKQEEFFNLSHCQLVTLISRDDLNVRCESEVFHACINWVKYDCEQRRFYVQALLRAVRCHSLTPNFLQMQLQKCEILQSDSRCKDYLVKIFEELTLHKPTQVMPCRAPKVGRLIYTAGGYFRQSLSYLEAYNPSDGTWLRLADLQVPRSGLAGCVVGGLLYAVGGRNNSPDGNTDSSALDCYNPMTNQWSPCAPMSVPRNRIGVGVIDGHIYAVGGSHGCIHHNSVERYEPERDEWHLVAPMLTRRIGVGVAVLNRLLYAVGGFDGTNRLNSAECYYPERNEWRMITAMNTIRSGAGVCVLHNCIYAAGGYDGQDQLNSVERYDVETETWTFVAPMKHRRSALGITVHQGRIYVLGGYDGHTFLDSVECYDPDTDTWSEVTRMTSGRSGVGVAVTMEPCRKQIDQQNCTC
Cardiac RTF inh = cardiac RTF calcium sensitivity inhibitors, primary screen, biochemical, IANBD-TnC fluorescence, EC70 calcium | Troponin I, cardiac muscle (Homo sapiens) + Troponin T, cardiac muscle (Homo sapiens) + … | IANBD-labeled cardiac RTF, Ca2+ fluorescence | inhibition, % at 7.15 µM | actives 0.12% (n = 340,000) | AID 493244, 2011;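 active = inhibition above the mean inhibition of all tested compounds plus 3 SD, cut at about 17% in these data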;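 also: assay run at fixed EC70 calcium of 1.6 mM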
IDE cell inh = human IDE inhibitors in live cells, primary screen, fluorescence polarization, HEK cells, FAbetaB substrate; FAbetaB cleavage; Insulin-degrading enzyme (Homo sapiens), P14735; inhibition, % at 5.59 µM; actives 0.41% (n = 320,000);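 active = percent inhibition above the average of all tested compounds plus 3 SD, set per screening campaign, cut at about 16% in these data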;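 also: IDE supplied by intact live HEK cells; FP after avidin binding of uncleaved biotin substrate so inhibition keeps polarization high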
IDE act = human IDE activators in live cells, primary screen, fluorescence polarization, HEK cells, FAbeta-B substrate; actives 0.073% (n = 340,000); AID 493087, 2011; FAbeta-B cleavage; 0% vehicle, 100% cell-free pure enzyme wells; Insulin-degrading enzyme (Homo sapiens), P14735; activation, % at 5.96 µM;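 active = activation above the mean of all tested compounds plus 3 SD, set per screening campaign, cut at about 17% in these data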
LANA DNA inh = inhibitors of KSHV C-LANA binding to DNA, primary screen, biochemical, fluorescence polarization, FAM-LBS DNA, MBP-C-LANA, single point; Kaposi's sarcoma herpesvirus LANA C-terminal domain (residues 932-1162) DNA binding; inhibition, % at 9 µM; actives 0.078% (n = 340,000);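 active = highest replicate inhibition at or above 60% at 9 µM, even if other replicates fall short; inactive = all replicates below 60% inhibition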
Keap1 Kelch bind = Keap1 Kelch domain binders by thermal stabilisation, dose response, biophysical, thermal shift, RT-PCR instrument, cherry-pick. shares compounds with Keap1-Nrf2 PPI. delta Tm; hits give high values. max delta Tm, degrees C. actives 8% (n = 400); in the data active = max delta Tm above about 0.48 degrees C
Sypro dye melt = Sypro Orange dye melt without protein, dose response, artefact control for Keap1-Nrf2 interaction inhibitor project, biochemical, thermal shift counterscreen, cherry-pick; 140 tested, under 10 active; shares compounds with Keap1-Nrf2 PPI; delta Tm, degrees C (no concentration beside the values); Sypro Orange dye-only thermal melt, no protein, delta Tm; top dose 26 µM; AID 651858, 2012;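 active = at highest dose tested, delta Tm positive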
Hits are given with their value.

`Nc1nc(SCC(=O)Nc2cc(C(F)(F)F)ccc2N2CCOCC2)n[nH]1` gave cardiac RTF act inactive, Keap1-Nrf2 PPI 14, Cardiac RTF inh inactive, IDE cell inh inactive, IDE act inactive, LANA DNA inh inactive, Keap1 Kelch bind inactive and Sypro dye melt inactive.
`CCN1C(=O)C(CC(=O)Nc2ccc(Cl)cc2)N(NC(=O)c2ccncc2)C1=S` (stereo not drawn) gave IDE cell inh inactive.
Screening O=C(NNc1ncnc2sccc12)c1ccc(Cl)cc1 returned Keap1-Nrf2 PPI 27.3, IDE cell inh inactive, LANA DNA inh inactive and Keap1 Kelch bind inactive.
Screening Cc1ccc(OCc2cc(C(=O)NCCn3cccn3)no2)cc1C returned cardiac RTF act inactive, Keap1-Nrf2 PPI inactive, Cardiac RTF inh inactive, IDE cell inh inactive, IDE act inactive and LANA DNA inh inactive.
CC1CCN(c2ccc3c(c2)S(=O)(=O)c2ccccc2C3=O)CC1 was read as cardiac RTF act inactive, Keap1-Nrf2 PPI 21, Cardiac RTF inh inactive, IDE cell inh inactive, IDE act inactive, LANA DNA inh inactive and Keap1 Kelch bind inactive.
Screening CCc1ccccc1N(C)S(=O)(=O)c1ccc(-c2cc(C)no2)s1 returned cardiac RTF act inactive, Keap1-Nrf2 PPI inactive, Cardiac RTF inh inactive, IDE cell inh inactive, IDE act inactive and LANA DNA inh inactive.
Cc1nnc(NC(=O)c2ccc3c(c2)NC(=O)CS3)s1 was read as cardiac RTF act inactive, Keap1-Nrf2 PPI 17.5, Cardiac RTF inh inactive, IDE cell inh inactive, IDE act inactive, LANA DNA inh inactive and Keap1 Kelch bind inactive.
`Cc1ccc(-c2nc3sc(C#N)c(N)n3c(=O)c2C#N)cc1` gave cardiac RTF act inactive, Keap1-Nrf2 PPI 14, Cardiac RTF inh inactive, IDE cell inh inactive, IDE act inactive, LANA DNA inh inactive and Keap1 Kelch bind inactive.
N#CCCN(CCC#N)C(=O)C1c2ccccc2Oc2ccccc21 was read as cardiac RTF act inactive, Keap1-Nrf2 PPI 64, Cardiac RTF inh inactive, IDE cell inh inactive, IDE act inactive, LANA DNA inh 95, Keap1 Kelch bind inactive and Sypro dye melt inactive.
N#CCSc1ccccc1NC(=O)COC(=O)CCNC(=O)c1ccc([N+](=O)[O-])cc1 was read as cardiac RTF act inactive, Keap1-Nrf2 PPI inactive, Cardiac RTF inh inactive, IDE act inactive and LANA DNA inh inactive.
For O=C(CN1C(=O)NC2(CCCCCCC2)C1=O)Nc1ccc(Cl)cc1 the results were cardiac RTF act inactive, Keap1-Nrf2 PPI inactive, Cardiac RTF inh inactive, IDE cell inh inactive, IDE act inactive and LANA DNA inh inactive.
Cc1ccc(C)c(S(=O)(=O)NCCN2CCOCC2)c1 was read as cardiac RTF act inactive, Keap1-Nrf2 PPI inactive, Cardiac RTF inh inactive, IDE cell inh inactive, IDE act inactive and LANA DNA inh inactive.
CCCCC1OC23CCCCC2C(C#N)(C#N)C1(C#N)C(=N)O3 (stereo not drawn) was read as cardiac RTF act 45.9, Keap1-Nrf2 PPI 24.3, Cardiac RTF inh inactive, IDE cell inh inactive, IDE act inactive, LANA DNA inh inactive, Keap1 Kelch bind inactive and Sypro dye melt inactive.
For COC(=O)[C@@H]1CCCN1Cc1nc(Cc2ccccc2F)no1 the results were cardiac RTF act inactive, Keap1-Nrf2 PPI inactive, Cardiac RTF inh inactive, IDE cell inh inactive, IDE act inactive and LANA DNA inh inactive.
Screening O=C(NC1CCCC1)C(c1ccncc1)N(C(=O)c1csnn1)c1ccc(F)c(Cl)c1 (stereo not drawn) returned cardiac RTF act inactive, Keap1-Nrf2 PPI inactive, Cardiac RTF inh inactive, IDE cell inh inactive, IDE act inactive and LANA DNA inh inactive.
`C=CCOc1c(Br)cc(/C=N/NC(=O)Cc2ccc(C(F)(F)F)cc2[N+](=O)[O-])cc1OC` gave cardiac RTF act inactive, Keap1-Nrf2 PPI inactive, Cardiac RTF inh inactive, IDE cell inh inactive, IDE act inactive and LANA DNA inh inactive.
CCn1c(SCC(=O)NC(C)(C)C)nnc1-c1ccccn1 was read as cardiac RTF act inactive, Keap1-Nrf2 PPI inactive, Cardiac RTF inh inactive, IDE cell inh inactive, IDE act inactive and LANA DNA inh inactive.
For Cc1ccc(-n2c(N)c(C#N)c(-c3ccccc3)c(C#N)c2=O)cc1 the results were cardiac RTF act inactive, Keap1-Nrf2 PPI inactive, Cardiac RTF inh inactive, IDE cell inh inactive, IDE act inactive and LANA DNA inh inactive.
`OC(CCN1CCC2(CC1)OCCO2)C(F)(F)F` (stereo not drawn) gave cardiac RTF act inactive, Keap1-Nrf2 PPI 18.6, Cardiac RTF inh inactive, IDE cell inh inactive, IDE act inactive, LANA DNA inh inactive and Keap1 Kelch bind inactive.
Screening COc1ccccc1C(CC(=O)O)NS(=O)(=O)c1ccc2c(c1)N(C(C)=O)CC(C)O2 (stereo not drawn) returned cardiac RTF act inactive, Keap1-Nrf2 PPI inactive, Cardiac RTF inh inactive, IDE cell inh inactive, IDE act inactive and LANA DNA inh inactive.
For O=C(Cc1ccc(S(=O)(=O)N2CCOCC2)s1)Nc1nc2c(s1)CCCC2 the results were cardiac RTF act inactive, Keap1-Nrf2 PPI 17.6, Cardiac RTF inh inactive, IDE cell inh inactive, IDE act inactive, LANA DNA inh inactive and Keap1 Kelch bind inactive.
`CCN1/C(=C2\SC(=S)N(Cc3ccccc3)C2=O)Sc2ccccc21` gave cardiac RTF act inactive, Keap1-Nrf2 PPI inactive, Cardiac RTF inh inactive, IDE cell inh inactive, IDE act inactive and LANA DNA inh inactive.
`COc1ccccc1N1C(=O)c2cccc3c(C(=O)O)ccc(c23)C1=O` gave cardiac RTF act inactive, Keap1-Nrf2 PPI inactive, Cardiac RTF inh inactive, IDE cell inh inactive, IDE act inactive and LANA DNA inh inactive.
`N=c1c(C(=O)NCc2ccc(F)cc2)cc2c(=O)n3ccccc3nc2n1Cc1cccnc1` gave cardiac RTF act inactive, Keap1-Nrf2 PPI 13.1, Cardiac RTF inh inactive, IDE cell inh inactive, IDE act inactive, LANA DNA inh inactive, Keap1 Kelch bind inactive and Sypro dye melt inactive.

Source: PubChem
